# Source: PubChem
# Only some compounds are listed: those with a hit (about 2.9% of all), similar ones and a draw of the others.
# SKN-1 inh – blocks SKN-1 activity in C. elegans; AID 624304; C. elegans VP596 Pgst-4::GFP/RFP ratio, acrylamide-induced, 24 h; inhibition, % at 21.8 µM; 360,000 compounds, 0.49% hits;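 active = interference check ratio from 0.5 to 1.5 plus GFP to RFP signal ratio inhibition reaching or exceeding a fixed threshold, cut at about 30% in these data, passing the limit was not always enough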
# RAM network inh – inhibitors of the yeast RAM network. inhibition, % at 50 µM. AID 868. 190,000 compounds, 1.8% hits. S. cerevisiae dse1pr::URA3 reporter, 5-FOA growth OD615, 2 d; analog-sensitive cbk1-as2 kinase mutant strain;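 active = inhibition above a set limit, 3 SD over mean compound inhibition, cut at about 8.4% in these data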;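 also: 0% = DMSO-only wells with no growth and 100% = 10 µM 1-NA-PP1 full growth; inhibition rescues growth on 5-FOA so higher OD means more RAM inhibition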
# EP2 modulator – EP2 receptor (human) modulation; P43116; EP2-expressing cells, cAMP HTRF FRET, PGE2 co-stimulation; induction, % at 25 µM; 260,000 compounds, 0.83% hits; AID 940;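 active = compounds whose cAMP rise, as percent of the full-agonist control response, exceeds 60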;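 also: rat C6 glioma line stably carrying human EP2 under a CMV promoter; the protocol text gives 20 µM as final concentration; 100% = response of wells given 1 µM PGE2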
# Rev-erbA mod – Rev-erb alpha (human) modulation. AID 1259318. 370,000 compounds, 0.79% hits. activity, % at 10 µM. Rev-erbα–FITC-DNA binding, fluorescence polarization, 90 min. P20393;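 active = activity above about 14%, limit read from the data; passing the limit was not always enough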;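 also: 0% = DMSO wells with 35 nM protein and 100% = DMSO wells with 750 nM protein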
# Target sequence (P20393 whole entry, looked up): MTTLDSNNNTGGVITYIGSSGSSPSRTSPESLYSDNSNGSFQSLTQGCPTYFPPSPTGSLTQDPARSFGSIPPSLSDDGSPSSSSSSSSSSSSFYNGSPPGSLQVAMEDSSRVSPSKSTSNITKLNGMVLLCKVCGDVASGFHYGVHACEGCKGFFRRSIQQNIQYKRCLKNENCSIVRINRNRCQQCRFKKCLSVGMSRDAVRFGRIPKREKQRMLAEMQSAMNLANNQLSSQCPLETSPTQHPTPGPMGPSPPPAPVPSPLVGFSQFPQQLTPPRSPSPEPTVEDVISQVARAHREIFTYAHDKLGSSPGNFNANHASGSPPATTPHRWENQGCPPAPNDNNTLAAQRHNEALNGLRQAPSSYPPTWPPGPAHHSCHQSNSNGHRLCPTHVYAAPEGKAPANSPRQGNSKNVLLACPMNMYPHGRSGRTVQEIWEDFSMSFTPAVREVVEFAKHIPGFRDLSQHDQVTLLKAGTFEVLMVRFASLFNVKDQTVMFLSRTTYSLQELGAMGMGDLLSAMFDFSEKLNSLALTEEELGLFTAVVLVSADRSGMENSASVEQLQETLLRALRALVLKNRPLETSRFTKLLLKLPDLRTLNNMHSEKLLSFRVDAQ
# PG9 Ab binder – binds the HIV-1 gp120 antibody PG9 | 360,000 compounds, 0.43% hits | AID 624416 | TR-FRET gp120-PG9 antibody binding | inhibition, % at 6.7 µM; in the data active = inhibition above about 8.5%
# PGE2 EP2 inh – inhibitors of human EP2 prostaglandin E2 receptor. P43116. C6 glioma cells expressing human EP2, cAMP TR-FRET; cells stimulated with saturating PGE2. inhibition, % at 25 µM. 260,000 compounds, 0.52% hits;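 active = percent inhibition above 40 after rounding to a whole number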;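 also: rat C6 glioma host cells with rolipram phosphodiesterase inhibitor present; the protocol text gives 20 µM as final concentration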
# RAM efflux-def – RAM network inhibition, efflux-deficient strain; shares compounds with RAM network inh; S. cerevisiae efflux-deficient reporter strain, 5-FOA growth OD615, 2 days; max inhibition, %; 1,200 tested, under 10 active; call rule not given here;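 also: plate controls were vehicle for no effect and reference inhibitor for full effect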
# Starred values were filed as active, the others as inactive; . = not tested or not shown; ! = a repeat was not active.
SMILES,SKN-1 inh,RAM network inh,EP2 modulator,Rev-erbA mod,PG9 Ab binder,PGE2 EP2 inh,others
CC(Cc1ccc(O)cc1)NCC(O)c1cc(O)cc(O)c1 (stereo not drawn),-7.5,.,82.4*,1.4,-3.1,7.2,
Clc1ccc(Cl)c2c1NC(c1cccnc1)C1CC=CC21 (stereo not drawn),.,.,86.7*,.,.,7.4,
CCN(CC)c1ccc(/C=C2\C(=O)NC(=S)N(c3ccc(OC)cc3OC)C2=O)o1,16.3,.,.,.,.,.,
CN1C(=O)/C(=C/c2cccn2-c2ccc3ccccc3c2)C(=O)NC1=S,25.7,15.1*,-21.0,-2.5,2.7,15.7,RAM efflux-def=4.0
CCOc1ccc(O)c(CN2C3CCC2CC(O)(c2ccccc2F)C3)c1 (stereo not drawn),.,.,43.1,.,.,3.0,
C=CCn1ncc(CN2C3CCC2CC(O)(c2ccc(OC)cc2)C3)c1C (stereo not drawn),.,.,32.6,.,.,10.4,
CC1=C(O)C(=O)C=C2C1=CC=C1[C@@]2(C)CC[C@@]2(C)[C@@H]3C[C@](C)(C(=O)O)CC[C@]3(C)CC[C@]12C,.,.,-41.3,.,.,110.0*,
C=Cn1cc(CN2C3CCC2CC(O)(c2nccn2C)C3)c(C)n1 (stereo not drawn),.,.,-7.3,.,.,5.2,
ClCCN(CCCl)c1ccc(C=Cc2ccncn2)cc1,54.0*,.,.,-31.6,1.3,.,
COc1ccc(CC(=O)N2CCN(Cc3ccco3)C[C@@H]2C)cc1OC,.,.,0.6,.,.,.,
O=C1NC(=O)N(c2ccc3c(c2)OCO3)C(=O)/C1=C/c1ccc(N2CCCCC2)o1,18.0,0.6,17.0,8.8,-2.8,18.4,
O=c1[nH]c(=S)n(-c2ccccc2)c(O)c1/C=N/N1CCCCC1c1cccnc1 (stereo not drawn),41.2*,.,33.8,3.7,-0.5,-0.6,
COc1ccc(C(=O)O)cc1OC,-4.5,.,12.6,-1.3,-0.8,6.2,
Fc1cc(F)c2c(c1)C1C=CCC1C(c1cccnc1)N2 (stereo not drawn),.,.,13.5,.,.,7.4,
COc1cccc(NP(=O)(Oc2ccc(Cl)cc2)Oc2ccc(Cl)cc2)c1,4.4,15.3*,21.9,-0.3,0.6,1.5,RAM efflux-def=5.1
C/C(N[O-])=C(\C)[N+]([O-])=[Rh][Cl].CC(=N\[O-])/C(C)=N/[O-].c1ccc([PH+](c2ccccc2)c2ccccc2)cc1,.,.,26.5,.,.,41.0*,
CC[n+]1c(/C=C/C=C/c2ccc(N(C)C)cc2)sc2ccccc21,87.8,.,-155.0,-12.7,-252.2,114.7*,
Cc1cc(/C=C2\C(=O)NC(=O)N(c3ccc(Br)cc3)C2=O)c(C)n1C,4.7,10.7*,-9.8,4.2,-0.1,4.7,
CCCSc1nc2ccccc2c(=O)n1-c1ccccc1C,.,.,74.9*,.,.,14.8,
CCc1ccc(-n2c(O)c(/C=N/N3CCCCC3c3cccnc3)c(=O)[nH]c2=O)cc1 (stereo not drawn),-7.0,0.6,12.6,1.2,0.0,3.9,
Cc1ccc(/C=C2\C(=O)NC(=S)N(c3ccc(F)cc3)C2=O)s1,35.7*,4.0,-64.3,-4.9,-0.3,22.8,
C[C@]12CC[C@H](O)CC1=CC[C@@H]1[C@@H]2CC[C@]2(C)C(=O)CC[C@@H]12,9.7,.,14.1,-1.6,0.0,12.0,
COc1ccccc1/C=C1\C(=O)NC(=S)N(c2ccccc2)C1=O,12.2,.,.,-1.5,-1.1,.,
Clc1cccc(C2NCc3ccccc3-n3cccc32)c1 (stereo not drawn),-2.6,.,69.3*,2.9,-0.8,4.5,
O=C(O)c1cccc2c1NC(C(=O)O)C1CC(Sc3ccccc3[N+](=O)[O-])C(Cl)C21 (stereo not drawn),7.3,15.2*,-49.9,-33.0,-9.9,14.6,RAM efflux-def=6.8
SMILES,SKN-1 inh,RAM network inh,EP2 modulator,Rev-erbA mod,PG9 Ab binder,PGE2 EP2 inh,others
CC(=O)N1CCCc2cc(C(O)CN3CC=C(c4ccc(Cl)cc4)CC3)ccc21 (stereo not drawn),.,.,-64.4,.,.,12.7,
CNCCc1ccc(O)c(O)c1,-3.6,.,70.8*,-10.4,-2.1,13.4,
Cc1ccc(-c2nc(C)sc2CC(=O)N2CCCCC2CN2CCCC2)c(C)c1 (stereo not drawn),.,.,-52.3,.,.,6.6,
Cc1ccc(Cn2cc(C=O)c(-c3ccc(C)cc3)n2)cc1,17.1,15.6*,17.7,-4.2,-0.8,6.0,RAM efflux-def=1.0
C[n+]1ccc(-c2ccccc2)c2ccccc21,-5.5,.,.,-0.8,-3.2,.,
CSc1ccc(C(c2c(O)c3ccccc3oc2=O)c2c(C)n(C)n(-c3ccccc3)c2=O)cc1 (stereo not drawn),6.1,8.2,39.9,7.9,-1.4,5.3,
CCCSc1ncc(CN2C3CCC2CC(O)(c2nccn2C)C3)cn1 (stereo not drawn),.,.,4.5,.,.,2.0,
CCOC(=O)c1cccc([P+](=O)O)c1,-4.0,0.2,4.7,-0.6,-0.9,9.2,
FC(F)(F)c1nc(N2CCN(c3ccccc3)CC2)nc2c1CCCCC2,-5.0,13.8*,17.6,-3.4,1.0,9.2,RAM efflux-def=3.9
CCc1ccc(CN2CCNCC2)cc1,.,.,9.6,.,.,7.5,
Nc1cc[c]([Hg])cc1.Nc1nc2c(ncn2[C@H]2O[C@H](CO)[C@@H](O)[C@@H]2O)c(=[SH+])[nH]1,.,.,-43.0,.,.,103.7*,
c1cncc(C2NCCc3ccccc32)c1 (stereo not drawn),.,.,-12.6,.,.,7.6,
O=C(c1ccccc1F)c1cn(Cc2ccccc2)c2ccccc12,11.1,11.1*,45.9,0.8,-0.8,5.8,
CCN(CCN(C)C)C(=O)Cc1c(C)[nH]c2ccc(Cl)cc12,.,.,-51.3,.,.,2.5,
CCOC(=O)C(C)N1C(=O)CN=C(c2ccc(OC)c(OC)c2)c2c1sc1c2CCCC1 (stereo not drawn),.,.,22.1,.,.,14.4,
Cc1cccc(NP(=O)(Oc2ccccc2F)Oc2ccccc2F)c1,11.4,16.2*,52.7,-0.6,-1.3,6.9,RAM efflux-def=1.7
CN(C)c1ccc(/C=C/c2cc[n+](C)c3ccccc23)cc1,91.0,0.9,-86.5,7.2,-129.1,56.2*,
CCCc1nc2ccccc2c(=O)n1-c1ccc(OC)cc1,36.6*,-0.3,0.5,-4.9,-0.6,13.4,
C=CCSC1=N/C(=C\c2cc(OC)c3c(c2)OCO3)C(=O)S1,-4.7,12.5*,33.7,-6.1,-0.7,19.2,RAM efflux-def=3.4
CCOC(=O)c1sc(N=Nc2c(O)[nH]c(=O)[nH]c2=O)c(C(=O)OCC)c1C,.,1.5,11.4,.,.,7.2,
O=C1NC(=O)N(Cc2ccccc2)C(=O)/C1=C/C=C/c1ccco1,7.8,.,-56.1,-3.5,-2.5,105.7*,
Nc1nc(=S)c2ncn(C3OC(CO)C(O)C3O)c2[nH]1 (stereo not drawn),-1.6,.,-0.2,-22.2,0.1,13.8,
CCN1CCN(C(=O)Cc2cccc3ccccc23)CC1,.,.,-6.7,.,.,10.1,
